Source: the supplement of paper PMC4962491
± gives the standard deviation of the averaged measurements. The full ranking holds about 1,600 compounds; the median of “mitochondrial oxygen consumption rate normalised to cell number, Z score over the library” is about 0.065, and the lowest 2% start at about -2.2. The entries come from a sample that favours the lowest values as a whole.

tested on: FaDu; assay: mitochondrial oxygen consumption rate normalised to cell number, Z score over the library; higher = higher oxygen consumption (negative = OCR reduction); conditions: treatment time 24 h; assay medium: 5 mM galactose, 5 mM pyruvate, 4 mM glutamine; 10 µM
Experimental: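 Primary screen: FaDu cells were incubated 24 h with Pharmakon 1600 / TDI oncology set compounds at 2 or 10 uM. Mitochondrial-specific OCR (basal minus 2 uM antimycin A) was measured on a Seahorse XF96 in assay medium with 5 mM galactose, 5 mM pyruvate and 4 mM glutamine, then corrected for Hoechst cell number and expressed as a Z score […]. Compounds that cut cell number by >66% were excluded. Two repeats.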

| Structure (SMILES) | mitochondrial oxygen consumption rate normalised |
| --- | --- |
| Oc1ccc2ccccc2c1 [beta-NAPHTHOL] | 0.778 ± 0.095 |
| C/C=C(/C)C(=O)O[C@H]1[C@H](OC(C)=O)[C@@]2(CO)C(CC1(C)C)C1=CCC3[C@@]4(C)CCC(O[C@@H]5O[C@H](C(=O)O)[C@@H](O[C@@H]6O[C@H](CO)[C@@H](O)[C@H](O)[C@H]6O)[C@H](O)[C@H]5O[C@@H]5O[C@H](CO)[C@@H](O)[C@H](O)[C@H]5O)[C@](C)(CO)C4CC[C@@]3(C)[C@]1(C)C[C@H]2O.C/C=C(\C)C(=O)O[C@H]1[C@H](OC(C)=O)[C@@]2(CO)C(CC1(C)C)C1=CCC3[C@@]4(C)CCC(O[C@@H]5O[C@H](C(=O)O)[C@@H](O[C@@H]6O[C@H](CO)[C@@H](O)[C@H](O)[C@H]6O)[C@H](O)[C@H]5O[C@@H]5O[C@H](CO)[C@@H](O)[C@H](O)[C@H]5O)[C@](C)(CO)C4CC[C@@]3(C)[C@]1(C)C[C@H]2O (stereo partly drawn) | 0.3 ± 0.096 |
| N=C(N)NC(=N)NCCc1ccccc1 | -1.85 ± 0.1 |
| CC(C)NC(=N)NC(=N)Nc1ccc(Cl)cc1 | -0.293 ± 0.099 |
| N=C(NCCCCCCNC(=N)NC(=N)Nc1ccc(Cl)cc1)NC(=N)Nc1ccc(Cl)cc1 | -3.36 ± 0.16 |
| CN(C)c1cnccn1 | 0.284 ± 0.5 |
| CC[C@H]1OC(=O)C[C@@H](O)[C@H](C)[C@@H](O[C@@H]2O[C@H](C)[C@@H](O)[C@H](N(C)C)[C@H]2O)[C@@H](CCN2C[C@H](C)C[C@H](C)C2)C[C@@H](C)C(=O)/C=C/C(C)=C/[C@@H]1CO[C@@H]1O[C@H](C)[C@@H](O)[C@@H](OC)[C@H]1OC | 0.2667 ± 0.0014 |
| CCCNC(C)C(=O)Nc1ccccc1C (stereo not drawn) | -0.507 ± 1.1 |
| CC(C)[C@H](N)C(=O)OCC(CO)OCn1cnc2c(=O)nc(N)[nH]c21 (stereo partly drawn) | 1.37 ± 0.77 |
| N#Cc1ccc2[nH]cc(CCCCN3CCN(c4ccc5oc(C(N)=O)cc5c4)CC3)c2c1 | -0.383 ± 0.58 |
| CCN(CC)C(=O)N1CCN(C)CC1 | 1.02 ± 0.63 |
| CCOCCOc1ccccc1C(N)=O | 1.14 ± 0.52 |
| Cc1c2oc3c(C)ccc(C(=O)N[C@@H]4C(=O)N[C@H](C(C)C)C(=O)N5CCC[C@H]5C(=O)N(C)CC(=O)N(C)[C@@H](C(C)C)C(=O)O[C@@H]4C)c3nc-2c(C(=O)N[C@@H]2C(=O)N[C@H](C(C)C)C(=O)N3CCC[C@H]3C(=O)N(C)CC(=O)N(C)[C@@H](C(C)C)C(=O)O[C@@H]2C)c(N)c1=O | -4.48 ± 0.4 |
| CO[C@H]1C[C@H](O[C@@H]2/C(C)=C/C[C@@H]3C[C@@H](C[C@]4(CC[C@H](C)[C@@H](C5CCCCC5)O4)O3)OC(=O)[C@@H]3C=C(C)/C(=N/O)[C@H]4OC/C(=C\C=C\[C@@H]2C)[C@]43O)O[C@@H](C)[C@@H]1O | 0.0124 ± 0.37 |
| CN(C)CCc1c[nH]c2ccc(C[C@H]3COC(=O)N3)cc12 | 0.529 ± 0.45 |
| CCC(=O)O[C@H](CC(=O)O)C[N+](C)(C)C | -0.676 ± 0.16 |
| C[C@]12CCC(=O)C=C1CC[C@@H]1[C@@H]2[C@@H](O)C[C@@]2(C)[C@H]1CC[C@]2(O)C(=O)COP(=O)(O)O | 1.06 ± 0.71 |
| NCCc1cc[nH]n1 | -0.155 ± 0.3 |
| CCCCCCOC(=O)NC(=N)c1ccc(NCc2nc3cc(C(=O)N(CCC(=O)OCC)c4ccccn4)ccc3n2C)cc1 | 0.662 ± 0.54 |
| Cc1ncc(COP(=O)([O-])[O-])c(CN(CCN(CC(=O)O)Cc2c(COP(=O)([O-])O)cnc(C)c2O)CC(=O)O)c1O.[Mn].[Na+].[Na+].[Na+] | 0.342 ± 0.21 |
| CCCOc1ccc2[nH]c(NC(=O)OC)nc2c1 | 0.108 ± 0.53 |
| CCCCC(=O)O[C@]1(C(=O)CO)[C@@H](C)C[C@H]2[C@@H]3CCC4=CC(=O)C=C[C@]4(C)[C@@]3(F)[C@@H](O)C[C@@]21C | -0.0902 ± 0.67 |

| Structure (SMILES) | mitochondrial oxygen consumption rate normalised |
| --- | --- |
| O=C1CN2Cc3c(ccc(Cl)c3Cl)N=C2N1 | 1.01 ± 0.66 |
| C[C@]12CC[C@@H]3c4ccc(O)cc4CC[C@H]3[C@@H]1C[C@@H](O)[C@@H]2O | -0.347 ± 0.41 |
| C[C@]12CC[C@@H]3c4ccc(O)cc4CC[C@H]3[C@@H]1CC[C@@H]2O | -0.551 ± 0.072 |
| C[C@]12CC[C@@H]3c4ccc(O)cc4C[C@@H](CCCCCCCCC[S+]([O-])CCCC(F)(F)C(F)(F)F)[C@H]3[C@@H]1CC[C@@H]2O (stereo partly drawn) | -2.25 ± 2.2 |
| N=C(N)NS(=O)(=O)c1ccc(N)cc1 | -0.417 ± 0.81 |
| O=C[C@H](O)[C@@H](O)[C@H](O)CO | -0.552 ± 0.11 |
| CC(C)(C)CC(C)(C)c1ccc(OCCOCC[N+](C)(C)Cc2ccccc2)cc1 | -6.2 ± 0.063 |
| Cc1cc(C(C)(C)CC(C)(C)C)ccc1OCCOCC[N+](C)(C)Cc1ccccc1 | -5.95 ± 0.082 |
| CO[C@H]1C[C@@H]2CC[C@@H](C)[C@@](O)(O2)C(=O)C(=O)N2CCCC[C@H]2C(=O)O[C@H]([C@H](C)C[C@@H]2CC[C@@H](OCCO)[C@H](OC)C2)CC(=O)[C@H](C)/C=C(\C)[C@@H](O)[C@@H](OC)C(=O)[C@H](C)C[C@H](C)/C=C/C=C/C=C/1C | -1.07 ± 0.18 |
| C(=C\c1ccccc1)/CN1CCN(C(c2ccccc2)c2ccccc2)CC1 | -0.167 ± 0.011 |
| COc1ccc2cc(CCC(C)=O)ccc2c1 | 0.808 ± 0.11 |
| O=C(Nc1ccccc1)c1ccccc1O | -0.209 ± 0.021 |
| CC1CCCC(C)N1 (stereo not drawn) | -0.441 ± 0.17 |
| O=C(CCCCCCCC(=O)NCCO)NCCO | -0.567 ± 0.53 |
| Cn1nnnc1SCC1=C(C(=O)O)N2C(=O)[C@@H](NC(=O)[C@H](O)c3ccccc3)[C@H]2SC1 | 0.376 ± 0.31 |
| COCCCOc1ccnc(C[S+]([O-])c2nc3ccccc3[nH]2)c1C (stereo not drawn) | 0.0779 ± 0.21 |
| CCN(CC)CCOC(=O)C(Cc1cccc2ccccc12)CC1CCCO1 (stereo not drawn) | -0.531 ± 1.6 |
| O=C(O)c1cc(O)c2c(c1)[C@H]([C@H]1c3cc(C(=O)O)cc(O)c3C(=O)c3c(O[C@@H]4O[C@H](CO)[C@@H](O)[C@H](O)[C@H]4O)cccc31)c1cccc(O[C@@H]3O[C@H](CO)[C@@H](O)[C@H](O)[C@H]3O)c1C2=O | 0.905 ± 0.018 |
| COc1cccc2c1C(=O)c1c(O)c3c(c(O)c1C2=O)C[C@@](O)(C(=O)CO)C[C@@H]3O[C@H]1C[C@H](N)[C@@H](O)[C@H](C)O1 | -2.82 ± 0.22 |
| CCCCC(=O)OCC(=O)[C@]1(O)Cc2c(O)c3c(c(O)c2[C@@H](O[C@H]2C[C@H](NC(=O)C(F)(F)F)[C@H](O)[C@H](C)O2)C1)C(=O)c1c(OC)cccc1C3=O [valrubicin] | -0.0886 ± 0.77 |
| Cn1nnnc1SCC1=C(C(=O)O)N2C(=O)[C@@H](NC(=O)[C@H](OC=O)c3ccccc3)[C@H]2SC1 | 0.0513 ± 0.34 |
